Columns and labels:
Details in all cases: concentration: 1 μM, replicates: in singlicate; n = 1
[1] = tested on: IRAK1
[2] = tested on: IRAK3
[3] = tested on: IRAK4
[4] = tested on: ITK
[5] = tested on: JAK1(JH1domain-catalytic)
[6] = tested on: JAK1(JH2domain-pseudokinase)
[7] = tested on: JAK2(JH1domain-catalytic)
[8] = tested on: JAK3(JH1domain-catalytic)
[9] = tested on: T1, JNK1
T1 construct: gene MAPK8

[10] = tested on: T2, JNK2
T2 construct: gene MAPK9
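Further: KINOMEscan kinase panel screen.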

Row | SMILES | %Inh [1] [%] | %Inh [2] [%] | %Inh [3] [%] | %Inh [4] [%] | %Inh [5] [%] | %Inh [6] [%] | %Inh [7] [%] | %Inh [8] [%] | %Inh [9] [%] | %Inh [10] [%]
1 | Nc1cccc(-c2ccc3c(N)n[nH]c3c2)n1 [GSK2192730] | 0 | 17 | 4 | 0 | 14 | 65 | 100 | 0 | 0 | 2
2 | COc1cc2ncnc(Nc3cccc(Br)c3)c2cc1OC.Cl [GI230329] | 36 | 21 | 1 | 0 | 3 | 0 | 6 | 0 | 18 | 56
3 | COc1ccc(Nc2nccc(N3CCC(NC(=O)C(C)c4ccc(Cl)cc4)C3)n2)cc1 (centres unmarked) [GSK1379735] | 1 | 10 | 3 | 14 | 10 | 0 | 24 | 0 | 12 | 0
4 | COc1ccc(Nc2nccc(N3CCC(NC(=O)C(C)c4ccc(Cl)cc4)CC3)n2)cc1 (centres unmarked) [GSK1379812] | 6 | 18 | 0 | 22 | 26 | 6 | 0 | 0 | 1 | 14
5 | CC(=O)c1cccc(NC(=O)NC2CCN(c3ccnc(Nc4ccc(F)cc4)n3)C2)c1 (centres unmarked) [GSK1379710] | 27 | 11 | 7 | 8 | 21 | 9 | 25 | 0 | 16 | 13

— paper PMC5540273 (PLoS ONE, 2017)
